The record followed here is PubChem BioAssay (NCI).

The panel holds about 83,000 compounds, 20% with a hit somewhere; the sample as a whole holds those more often.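 Testing used 96-well plates and a 48-hour single-concentration exposure. Example: -40 means 40% of the starting cells died.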 The source made the active and inactive calls. How the source made its calls: active means growth percent below 10; inactive means the rest.

For one assay, the system named is DU-145 prostate. Nature of the assay: NCI-60 one-dose screen, 48 h (100 = growth as untreated, 0 = no growth, -100 = all killed). To be noted: 10 µM unless noted.
Regarding `CCOC(=O)c1ccc(N(CCC(=O)O)C(C)=O)cc1`, the growth was 122% (inactive).

In the case of `Nc1c(C(=O)Nc2cccc(Cl)c2)sc2ncc(Br)cc12`, the growth was 59.6% (inactive).

For `CSC(=S)N/N=C(\C)c1ccccn1`, the growth is 16.1% (inactive).

`CC(=O)O[C@H]1[C@H](CC#CC#CC[C@@H]2C[C@]3(C)[C@H]4CC=C5[C@H]6[C@@H](C)[C@H](C)CC[C@]6(C(=O)NCCCCCCCCN)CC[C@@]5(C)[C@]4(C)CC[C@H]3C(C)(C)[C@H]2OC(C)=O)C[C@]2(C)[C@H]3CC=C4[C@H]5[C@@H](C)[C@H](C)CC[C@]5(C(=O)NCCCCCCCCN)CC[C@@]4(C)[C@]3(C)CC[C@H]2C1(C)C`: the growth was 110% (inactive).

In the case of `CC(C)COC(=O)NC(C)(C)C`, the growth was 115% (inactive).

In the case of `CCC(=O)NC(O)C(Cl)(Cl)C(C)Cl` (stereo not drawn), the growth is 116% (inactive).

Take `C#CCNC(=S)N/N=C(\C)c1ccccn1`: the growth is 15.4% (inactive).

`COc1ccc(-c2nnc(SCC(=O)Nc3ccc(C(=O)/C=C/c4ccc(Cl)cc4)cc3)n2-c2ccccc2)cc1`: the growth was 101% (inactive).

For the molecule `CC1CCN(Cc2ccc(NC(=O)c3cc4ccc5cccnc5c4[nH]3)cc2)CC1`, the growth is 2.24% (active).

Turning to `CC(C)N1CCN(c2ccncc2S(=O)(=O)N2CCN(C)CC2)CC1`, the growth was 110% (inactive).

On to `O=C(/C=C/c1ccccc1)n1c(-c2ccccc2)nc2ccccc21`, for which the growth is 113% (inactive).

`COC1CC(N)C2OC(c3ccccc3)OCC2O1` (stereo not drawn): the growth was 115% (inactive).

Regarding `COc1cccc(NC(=O)[C@H](C(C)C)n2c(=O)[nH]c3ccccc3c2=O)c1`, the growth is 107% (inactive).

In the case of `COc1ccc(-c2cnc3ccnn3c2-c2cc(OC)c(OC)c(OC)c2)cc1`, the growth was 20% (inactive).

For `COc1cc2cc(C(=O)Nc3ccccc3)c(N)nc2cc1OC`, the growth is 12.7% (inactive).

As to `O=C(C=P(c1ccccc1)(c1ccccc1)c1ccccc1)CCl`, the growth is -36.5% (active).

`CCCCCCCCCCCCCCCCS(=O)(=O)Nc1cc(C(=O)NN)cc(C(=O)NN)c1`: the growth is 81% (inactive).

Turning to `COS(=O)(=O)CCN(CCOS(C)(=O)=O)S(C)(=O)=O`, the growth is 105% (inactive).

Take `CCn1c(CN2CCN(Cc3ccccc3)CC2)nc2cc(NC(=O)c3cccs3)ccc21`: the growth was -57.7% (active).

As to `CC(=O)c1ccc(-n2c(-c3cc(-c4ccsc4)n[nH]3)n[nH]c2=S)cc1`, the growth is 110% (inactive).

On to `CCN(CC)Cc1cc(Nc2ccnc3cc(Cl)ccc23)cc(-c2ccc(Cl)cc2)c1O`, for which the growth was 26.1% (inactive).

For the molecule `O=C(NCC(c1ccsc1)N1CCCCCC1)c1ccc(C(F)(F)F)cc1` (stereo not drawn), the growth is 105% (inactive).

On to `COc1cc(NC(C)CCCN)c2ncccc2c1Oc1ccc(Cl)cc1` (stereo not drawn), for which the growth is 74.8% (inactive).

Turning to `O=C(c1ccccc1)N(CCCCl)C(=O)N(CCCCl)C(=O)c1ccccc1`, the growth is 102% (inactive).

As for `COc1ccc(C2=CC(c3ccc(OC)cc3Br)N3C=CSC3=N2)cc1` (stereo not drawn), the growth is 66.2% (inactive).

`CC(=O)c1nn(-c2ccccc2)/c(=N\N=C\c2coc3ccc(F)cc3c2=O)s1`: the growth is 111% (inactive).

For the molecule `O=C(c1ccc(C(F)(F)F)c(Cl)c1)N(Cc1ccc(Cl)cc1)c1ccc(-c2cc(C(F)(F)F)[nH]n2)c(O)c1`, the growth is 12.8% (inactive).

Regarding `C/C(=N\OC(=O)Nc1cccc(Cl)c1)c1ccccc1`, the growth is 102% (inactive).

Regarding `C/C(=C\C(=N\N=C(N)N)c1ccc(Cl)cc1)c1ccc(Cl)cc1`, the growth is -91.4% (active).

In the case of `O=C(NO)c1ccc(NCc2csc3ccccc23)cc1`, the growth was 54.3% (inactive).

For the molecule `C#CC[C@@H]1C[C@]2(C)[C@H]3CC=C4[C@H]5CC(C)(C)CC[C@]5(C(=O)NCCCCN)CC[C@@]4(C)[C@]3(C)CC[C@H]2C(C)(C)[C@H]1OC(C)=O`, the growth is -47.9% (active).

For the molecule `Oc1ccc(Cl)cc1-c1cc(-c2ccccc2Cl)[nH]n1`, the growth is 73.3% (inactive).

For `CC1C2CCC(C2)C1COCCOCCO` (stereo not drawn), the growth was 114% (inactive).

Turning to `O=C1C(Cl)=C(N/N=c2/[nH][nH]/c(=N/NC3=C(Cl)C(=O)c4ccccc4C3=O)c3ccccc23)C(=O)c2ccccc21`, the growth is 108% (inactive).

Regarding `COc1ccc(/C=c2\c(=O)n(-c3ccccc3)c3nn4c(n23)=NNC42CCCCC2)cc1`, the growth is 106% (inactive).

`CCNC(=S)N(Cc1ccccc1)Cc1ccccc1`: the growth was 124% (inactive).

With `N#CC1=C(N)Oc2nc[nH]c(=O)c2C1c1cccs1` (stereo not drawn), the growth is 107% (inactive).

On to `CCN(C(=O)Nc1cccc2ccccc12)c1ccccc1`, for which the growth is 107% (inactive).

`COc1ccc(-c2nc(-c3cc(OC)cc(OC)c3)[nH]c2-c2ccc(OC)cc2)cc1`: the growth was 78.5% (inactive).

For a further assay, the system named is K-562 leukemia. The assay is described as above. To be noted: 10 µM unless noted.
Take `CCOC(=O)c1ccc(N(CCC(=O)O)C(C)=O)cc1`: the growth was 103% (inactive).

As for `Nc1c(C(=O)Nc2cccc(Cl)c2)sc2ncc(Br)cc12`, the growth is 82.9% (inactive).

Consider `CSC(=S)N/N=C(\C)c1ccccn1`, for which the growth was 8.85% (active).

Take `CC(=O)O[C@H]1[C@H](CC#CC#CC[C@@H]2C[C@]3(C)[C@H]4CC=C5[C@H]6[C@@H](C)[C@H](C)CC[C@]6(C(=O)NCCCCCCCCN)CC[C@@]5(C)[C@]4(C)CC[C@H]3C(C)(C)[C@H]2OC(C)=O)C[C@]2(C)[C@H]3CC=C4[C@H]5[C@@H](C)[C@H](C)CC[C@]5(C(=O)NCCCCCCCCN)CC[C@@]4(C)[C@]3(C)CC[C@H]2C1(C)C`: the growth was 108% (inactive).

In the case of `CC(C)COC(=O)NC(C)(C)C`, the growth was 92.8% (inactive).

Turning to `CCC(=O)NC(O)C(Cl)(Cl)C(C)Cl` (stereo not drawn), the growth was 112% (inactive).

Regarding `C#CCNC(=S)N/N=C(\C)c1ccccn1`, the growth is 15.2% (inactive).

As to `COc1ccc(-c2nnc(SCC(=O)Nc3ccc(C(=O)/C=C/c4ccc(Cl)cc4)cc3)n2-c2ccccc2)cc1`, the growth was 96.7% (inactive).

Turning to `CC1CCN(Cc2ccc(NC(=O)c3cc4ccc5cccnc5c4[nH]3)cc2)CC1`, the growth was 8.98% (active).

In the case of `CC(C)N1CCN(c2ccncc2S(=O)(=O)N2CCN(C)CC2)CC1`, the growth was 98% (inactive).

With `O=C(/C=C/c1ccccc1)n1c(-c2ccccc2)nc2ccccc21`, the growth was 103% (inactive).

Take `COC1CC(N)C2OC(c3ccccc3)OCC2O1` (stereo not drawn): the growth is 93.9% (inactive).

Consider `COc1cccc(NC(=O)[C@H](C(C)C)n2c(=O)[nH]c3ccccc3c2=O)c1`, for which the growth is 90.4% (inactive).

As to `COc1ccc(-c2cnc3ccnn3c2-c2cc(OC)c(OC)c(OC)c2)cc1`, the growth is 5.43% (active).

Consider `COc1cc2cc(C(=O)Nc3ccccc3)c(N)nc2cc1OC`, for which the growth was -49.2% (active).

On to `O=C(C=P(c1ccccc1)(c1ccccc1)c1ccccc1)CCl`, for which the growth is -6.42% (active).

Turning to `CCCCCCCCCCCCCCCCS(=O)(=O)Nc1cc(C(=O)NN)cc(C(=O)NN)c1`, the growth is 33.9% (inactive).

In the case of `COS(=O)(=O)CCN(CCOS(C)(=O)=O)S(C)(=O)=O`, the growth was 76% (inactive).

In the case of `CCn1c(CN2CCN(Cc3ccccc3)CC2)nc2cc(NC(=O)c3cccs3)ccc21`, the growth is -27.5% (active).

`CC(=O)c1ccc(-n2c(-c3cc(-c4ccsc4)n[nH]3)n[nH]c2=S)cc1`: the growth is 105% (inactive).

As for `CCN(CC)Cc1cc(Nc2ccnc3cc(Cl)ccc23)cc(-c2ccc(Cl)cc2)c1O`, the growth was 18.8% (inactive).

As for `O=C(NCC(c1ccsc1)N1CCCCCC1)c1ccc(C(F)(F)F)cc1` (stereo not drawn), the growth was 83.7% (inactive).

For `COc1cc(NC(C)CCCN)c2ncccc2c1Oc1ccc(Cl)cc1` (stereo not drawn), the growth is 52.2% (inactive).

Take `O=C(c1ccccc1)N(CCCCl)C(=O)N(CCCCl)C(=O)c1ccccc1`: the growth was 91.1% (inactive).

With `COc1ccc(C2=CC(c3ccc(OC)cc3Br)N3C=CSC3=N2)cc1` (stereo not drawn), the growth was 9.34% (active).

For the molecule `CC(=O)c1nn(-c2ccccc2)/c(=N\N=C\c2coc3ccc(F)cc3c2=O)s1`, the growth was 94.5% (inactive).

As to `O=C(c1ccc(C(F)(F)F)c(Cl)c1)N(Cc1ccc(Cl)cc1)c1ccc(-c2cc(C(F)(F)F)[nH]n2)c(O)c1`, the growth was 7.36% (active).

For `C/C(=N\OC(=O)Nc1cccc(Cl)c1)c1ccccc1`, the growth is 90.1% (inactive).

As to `C/C(=C\C(=N\N=C(N)N)c1ccc(Cl)cc1)c1ccc(Cl)cc1`, the growth is -51.7% (active).

For `O=C(NO)c1ccc(NCc2csc3ccccc23)cc1`, the growth is 62% (inactive).

For `C#CC[C@@H]1C[C@]2(C)[C@H]3CC=C4[C@H]5CC(C)(C)CC[C@]5(C(=O)NCCCCN)CC[C@@]4(C)[C@]3(C)CC[C@H]2C(C)(C)[C@H]1OC(C)=O`, the growth was -30% (active).

With `Oc1ccc(Cl)cc1-c1cc(-c2ccccc2Cl)[nH]n1`, the growth was 37.8% (inactive).

Consider `CC1C2CCC(C2)C1COCCOCCO` (stereo not drawn), for which the growth is 109% (inactive).

As to `O=C1C(Cl)=C(N/N=c2/[nH][nH]/c(=N/NC3=C(Cl)C(=O)c4ccccc4C3=O)c3ccccc23)C(=O)c2ccccc21`, the growth is 9.7% (active).

As for `COc1ccc(/C=c2\c(=O)n(-c3ccccc3)c3nn4c(n23)=NNC42CCCCC2)cc1`, the growth was 109% (inactive).

In the case of `CCNC(=S)N(Cc1ccccc1)Cc1ccccc1`, the growth is 100% (inactive).

With `N#CC1=C(N)Oc2nc[nH]c(=O)c2C1c1cccs1` (stereo not drawn), the growth is 104% (inactive).

As for `CCN(C(=O)Nc1cccc2ccccc12)c1ccccc1`, the growth is 89.3% (inactive).

Turning to `COc1ccc(-c2nc(-c3cc(OC)cc(OC)c3)[nH]c2-c2ccc(OC)cc2)cc1`, the growth was 16.3% (inactive).
